Common to all, as to assay: DAPPL (digital affinity profiling via proximity ligation, sequencing); 10 mM Tris-HCl pH 7.5, 50 mM NaCl, 1 mM DTT, 4% glycerol, room temperature, 30 min; GST-TFs on glutathione beads, 16-mer random dsDNA library, 0.1% formaldehyde crosslink after washing; high values mean tight binding
One experiment concerns the target T1, FEV (Homo sapiens, UniProt Q99581 1-238).
T1 sequence: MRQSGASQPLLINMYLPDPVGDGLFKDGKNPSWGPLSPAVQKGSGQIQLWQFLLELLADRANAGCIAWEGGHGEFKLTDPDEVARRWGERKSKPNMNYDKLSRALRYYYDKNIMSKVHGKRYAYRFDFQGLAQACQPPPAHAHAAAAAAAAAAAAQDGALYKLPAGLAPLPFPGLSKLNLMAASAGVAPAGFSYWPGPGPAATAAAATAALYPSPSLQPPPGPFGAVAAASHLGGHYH
Conditions: protein: recombinant; tags: N-terminal GST; dsDNA, one strand shown. A digest of the protocol:
(§1)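 A tag-only sample was pooled with DNA-barcoded human transcription factors that had been expressed in yeast as GST fusions and captured on glutathione beads. The pools were incubated for 30 min at room temperature with 200 nmole of a random double-stranded 16-mer DNA library in Tris/NaCl/DTT/glycerol buffer, then washed, crosslinked with 0.1% formaldehyde, proximity-ligated (BsaI/T4 ligase, 1 h, 37 °C), PCR-amplified and sequenced on an Illumina NextSeq500. Binding signal is each hexamer's read frequency for a factor divided by its frequency for the tag-only sample.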

Another experiment has as its target ETV5 (Homo sapiens, UniProt P41161 1-510). Conditions: protein: recombinant; tags: N-terminal GST; dsDNA, one strand shown. A digest of the protocol: as §1
Another experiment concerns the target HSF1 (Homo sapiens, UniProt Q00613 1-529). As to conditions: protein: recombinant; tags: N-terminal GST; chain copies: 3; dsDNA, one strand shown. A digest of the protocol:
as §1

The next experiment deals with T2, SPIC (Homo sapiens, UniProt Q8N5J4 1-248).
T2 sequence: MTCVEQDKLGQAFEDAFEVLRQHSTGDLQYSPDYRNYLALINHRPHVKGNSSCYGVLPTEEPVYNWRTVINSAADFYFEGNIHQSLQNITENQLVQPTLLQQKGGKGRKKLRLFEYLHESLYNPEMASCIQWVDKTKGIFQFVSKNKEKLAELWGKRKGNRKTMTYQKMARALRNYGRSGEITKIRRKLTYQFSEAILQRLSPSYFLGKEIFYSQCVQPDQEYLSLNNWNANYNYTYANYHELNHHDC
As to conditions: protein: recombinant; tags: N-terminal GST; dsDNA, one strand shown. A digest of the protocol: as §1

The next experiment addresses ELF4 (Homo sapiens, UniProt Q99607 1-663). Conditions: protein: recombinant; tags: N-terminal GST; dsDNA, one strand shown. A digest of the protocol:
as §1

In the next experiment the target is T3, ELK4 (Homo sapiens, UniProt P28324-2 1-405).
T3 sequence: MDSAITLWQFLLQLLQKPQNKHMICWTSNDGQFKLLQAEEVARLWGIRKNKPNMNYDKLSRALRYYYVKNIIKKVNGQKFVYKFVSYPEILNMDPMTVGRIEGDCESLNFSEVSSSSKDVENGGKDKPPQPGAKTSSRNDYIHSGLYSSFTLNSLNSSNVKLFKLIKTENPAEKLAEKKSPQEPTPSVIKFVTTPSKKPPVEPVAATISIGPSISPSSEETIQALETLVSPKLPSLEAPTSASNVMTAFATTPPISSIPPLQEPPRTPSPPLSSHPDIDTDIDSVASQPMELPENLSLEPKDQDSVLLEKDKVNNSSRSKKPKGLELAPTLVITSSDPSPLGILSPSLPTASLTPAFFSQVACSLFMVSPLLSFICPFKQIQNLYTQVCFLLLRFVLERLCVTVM
As to conditions: protein: recombinant; tags: N-terminal GST; dsDNA, one strand shown. A digest of the protocol: as §1

In a further experiment the target is T4, ETV2 (Homo sapiens, UniProt O00321 1-342).
T4 sequence: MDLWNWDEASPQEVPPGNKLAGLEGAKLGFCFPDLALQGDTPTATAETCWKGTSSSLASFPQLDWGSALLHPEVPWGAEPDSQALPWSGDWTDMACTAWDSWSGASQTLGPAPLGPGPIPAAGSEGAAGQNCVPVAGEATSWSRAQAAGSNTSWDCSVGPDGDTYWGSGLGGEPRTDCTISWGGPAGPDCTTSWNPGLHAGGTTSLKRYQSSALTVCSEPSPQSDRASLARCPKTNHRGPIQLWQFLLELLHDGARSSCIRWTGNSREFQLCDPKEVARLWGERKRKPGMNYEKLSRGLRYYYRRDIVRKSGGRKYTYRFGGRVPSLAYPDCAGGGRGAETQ
As to conditions: protein: recombinant; tags: N-terminal GST; dsDNA, one strand shown. A digest of the protocol:
as §1

For another experiment, the target named is T5, ELF3 (Homo sapiens, UniProt P78545 1-371).
T5 sequence: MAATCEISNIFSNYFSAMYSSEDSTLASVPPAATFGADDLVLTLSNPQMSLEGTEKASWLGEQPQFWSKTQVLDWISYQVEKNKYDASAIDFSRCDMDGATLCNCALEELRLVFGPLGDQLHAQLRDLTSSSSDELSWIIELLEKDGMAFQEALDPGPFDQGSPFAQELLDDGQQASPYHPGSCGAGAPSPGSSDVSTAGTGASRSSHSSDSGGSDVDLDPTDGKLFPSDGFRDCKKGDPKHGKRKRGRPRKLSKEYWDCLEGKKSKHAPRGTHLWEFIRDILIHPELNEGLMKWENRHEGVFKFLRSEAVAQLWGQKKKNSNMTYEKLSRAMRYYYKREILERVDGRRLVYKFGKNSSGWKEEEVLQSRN
Conditions: protein: recombinant; tags: N-terminal GST; dsDNA, one strand shown. A digest of the protocol:
as §1

For another experiment, the target named is CRX (Homo sapiens, UniProt O43186 1-299). As to conditions: protein: recombinant; tags: N-terminal GST; dsDNA, one strand shown. A digest of the protocol:
as §1

The target of another experiment is ETV1 (Homo sapiens, UniProt P50549 1-477). As to conditions: protein: recombinant; tags: N-terminal GST; dsDNA, one strand shown. A digest of the protocol:
as §1

A further experiment concerns the target T6, ERF (Homo sapiens, UniProt P50548 1-548).
T6 sequence: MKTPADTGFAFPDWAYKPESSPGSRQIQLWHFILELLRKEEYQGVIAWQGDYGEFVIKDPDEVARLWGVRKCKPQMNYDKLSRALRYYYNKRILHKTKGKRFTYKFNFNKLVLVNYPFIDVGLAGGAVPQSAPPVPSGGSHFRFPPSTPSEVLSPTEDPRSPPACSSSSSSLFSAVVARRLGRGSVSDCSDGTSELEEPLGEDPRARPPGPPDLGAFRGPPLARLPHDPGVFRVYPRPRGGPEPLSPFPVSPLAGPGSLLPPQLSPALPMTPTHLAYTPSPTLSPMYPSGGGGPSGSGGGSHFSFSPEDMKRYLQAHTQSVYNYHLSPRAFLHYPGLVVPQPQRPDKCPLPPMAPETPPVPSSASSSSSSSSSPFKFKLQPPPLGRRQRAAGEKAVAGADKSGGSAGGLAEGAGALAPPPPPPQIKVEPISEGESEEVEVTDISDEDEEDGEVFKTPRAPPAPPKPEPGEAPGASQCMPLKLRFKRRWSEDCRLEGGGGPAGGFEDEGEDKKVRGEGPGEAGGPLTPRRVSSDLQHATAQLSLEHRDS
Conditions: protein: recombinant; tags: N-terminal GST; dsDNA, one strand shown. A digest of the protocol:
as §1

The target of a further experiment is T7, ETV3L (Homo sapiens, UniProt Q6ZN32 1-361).
T7 sequence: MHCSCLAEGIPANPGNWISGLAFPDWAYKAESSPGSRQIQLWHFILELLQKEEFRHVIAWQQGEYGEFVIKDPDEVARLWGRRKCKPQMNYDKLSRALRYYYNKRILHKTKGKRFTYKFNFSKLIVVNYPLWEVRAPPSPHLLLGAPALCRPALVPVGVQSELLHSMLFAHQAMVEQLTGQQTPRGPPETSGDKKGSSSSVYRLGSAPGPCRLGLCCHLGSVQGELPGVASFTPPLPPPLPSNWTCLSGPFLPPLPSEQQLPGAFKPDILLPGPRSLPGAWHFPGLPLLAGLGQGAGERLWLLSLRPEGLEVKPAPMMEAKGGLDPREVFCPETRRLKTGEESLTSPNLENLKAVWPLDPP
As to conditions: protein: recombinant; tags: N-terminal GST; dsDNA, one strand shown. A digest of the protocol: as §1

The next experiment deals with T8, ETS2 (Homo sapiens, UniProt P15036 1-469).
T8 sequence: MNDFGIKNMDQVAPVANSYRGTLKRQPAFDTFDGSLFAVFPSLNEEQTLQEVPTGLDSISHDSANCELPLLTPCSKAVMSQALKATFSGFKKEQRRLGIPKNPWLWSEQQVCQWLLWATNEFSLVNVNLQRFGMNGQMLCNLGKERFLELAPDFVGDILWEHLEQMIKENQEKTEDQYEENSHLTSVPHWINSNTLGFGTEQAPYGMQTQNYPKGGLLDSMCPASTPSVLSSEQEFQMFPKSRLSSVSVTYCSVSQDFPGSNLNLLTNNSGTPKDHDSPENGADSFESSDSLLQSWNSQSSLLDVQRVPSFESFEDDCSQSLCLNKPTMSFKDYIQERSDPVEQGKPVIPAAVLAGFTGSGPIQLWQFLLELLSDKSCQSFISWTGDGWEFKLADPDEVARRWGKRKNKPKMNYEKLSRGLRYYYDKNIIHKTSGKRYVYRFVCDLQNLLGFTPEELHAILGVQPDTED
As to conditions: protein: recombinant; tags: N-terminal GST; dsDNA, one strand shown. A digest of the protocol: as §1

The target in the next experiment is T9, SPDEF (Homo sapiens, UniProt O95238 1-335).
T9 sequence: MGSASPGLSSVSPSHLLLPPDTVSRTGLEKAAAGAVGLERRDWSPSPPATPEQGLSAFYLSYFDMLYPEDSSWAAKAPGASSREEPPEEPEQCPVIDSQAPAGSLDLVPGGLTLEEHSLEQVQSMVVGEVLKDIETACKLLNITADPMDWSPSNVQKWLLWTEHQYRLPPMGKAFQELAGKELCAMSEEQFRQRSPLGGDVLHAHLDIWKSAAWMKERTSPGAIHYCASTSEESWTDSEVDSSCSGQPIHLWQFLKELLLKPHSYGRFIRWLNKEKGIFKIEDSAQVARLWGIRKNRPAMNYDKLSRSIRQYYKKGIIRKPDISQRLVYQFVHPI
Conditions: protein: recombinant; tags: N-terminal GST; dsDNA, one strand shown. A digest of the protocol: as §1

Another experiment deals with T10, ETV7 (Homo sapiens, UniProt Q9Y603 1-341).
T10 sequence: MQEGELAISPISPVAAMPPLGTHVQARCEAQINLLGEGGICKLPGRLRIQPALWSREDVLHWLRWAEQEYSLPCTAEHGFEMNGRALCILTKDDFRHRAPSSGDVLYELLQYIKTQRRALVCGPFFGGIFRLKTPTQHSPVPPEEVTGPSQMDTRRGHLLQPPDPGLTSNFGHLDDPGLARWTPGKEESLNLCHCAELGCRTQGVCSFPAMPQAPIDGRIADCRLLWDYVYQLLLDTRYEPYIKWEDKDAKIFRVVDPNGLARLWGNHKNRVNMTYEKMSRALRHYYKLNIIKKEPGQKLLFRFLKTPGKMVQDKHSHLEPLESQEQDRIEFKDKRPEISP
Conditions: protein: recombinant; tags: N-terminal GST; dsDNA, one strand shown. A digest of the protocol: as §1

A further experiment concerns the target T11, ELF5 (Homo sapiens, UniProt Q9UKW6-2 1-255).
T11 sequence: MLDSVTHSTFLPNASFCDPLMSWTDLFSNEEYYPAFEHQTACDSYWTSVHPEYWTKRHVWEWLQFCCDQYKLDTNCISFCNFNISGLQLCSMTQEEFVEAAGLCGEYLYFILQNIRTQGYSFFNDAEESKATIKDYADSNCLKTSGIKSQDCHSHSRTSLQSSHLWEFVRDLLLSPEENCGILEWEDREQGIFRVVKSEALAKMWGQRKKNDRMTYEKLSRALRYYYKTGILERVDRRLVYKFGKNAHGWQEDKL
As to conditions: protein: recombinant; tags: N-terminal GST; dsDNA, one strand shown. A digest of the protocol: as §1

Another experiment addresses T12, ETV3 (Homo sapiens, UniProt P41162-2 1-143).
T12 sequence: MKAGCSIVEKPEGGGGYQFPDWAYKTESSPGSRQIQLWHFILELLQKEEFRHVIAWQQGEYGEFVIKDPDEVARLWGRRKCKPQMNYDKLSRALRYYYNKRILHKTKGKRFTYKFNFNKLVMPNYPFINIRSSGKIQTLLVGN
Conditions: protein: recombinant; tags: N-terminal GST; dsDNA, one strand shown. A digest of the protocol:
as §1

For another experiment, the target named is ETV6 (Homo sapiens, UniProt P41212 1-452). As to conditions: protein: recombinant; tags: N-terminal GST; dsDNA, one strand shown. A digest of the protocol: as §1
ETV6, sequence (P41212 whole entry): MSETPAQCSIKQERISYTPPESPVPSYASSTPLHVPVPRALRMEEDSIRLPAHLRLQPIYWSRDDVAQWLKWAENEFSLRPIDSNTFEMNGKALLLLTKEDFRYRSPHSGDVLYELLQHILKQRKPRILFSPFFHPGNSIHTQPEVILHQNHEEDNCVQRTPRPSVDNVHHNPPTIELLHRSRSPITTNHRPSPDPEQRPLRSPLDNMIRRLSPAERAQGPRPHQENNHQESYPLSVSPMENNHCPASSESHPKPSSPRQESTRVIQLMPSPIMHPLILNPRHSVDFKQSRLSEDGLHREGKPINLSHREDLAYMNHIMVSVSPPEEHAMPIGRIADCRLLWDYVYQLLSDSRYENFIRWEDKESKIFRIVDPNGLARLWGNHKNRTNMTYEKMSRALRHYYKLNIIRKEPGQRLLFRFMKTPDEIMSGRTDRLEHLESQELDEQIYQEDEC

The values below come from publication PMC7862700, “An all-to-all approach to the identification of sequence-specific readers for epigenetic DNA modifications on cytosine”.

HSF1, sequence (Q00613 whole entry): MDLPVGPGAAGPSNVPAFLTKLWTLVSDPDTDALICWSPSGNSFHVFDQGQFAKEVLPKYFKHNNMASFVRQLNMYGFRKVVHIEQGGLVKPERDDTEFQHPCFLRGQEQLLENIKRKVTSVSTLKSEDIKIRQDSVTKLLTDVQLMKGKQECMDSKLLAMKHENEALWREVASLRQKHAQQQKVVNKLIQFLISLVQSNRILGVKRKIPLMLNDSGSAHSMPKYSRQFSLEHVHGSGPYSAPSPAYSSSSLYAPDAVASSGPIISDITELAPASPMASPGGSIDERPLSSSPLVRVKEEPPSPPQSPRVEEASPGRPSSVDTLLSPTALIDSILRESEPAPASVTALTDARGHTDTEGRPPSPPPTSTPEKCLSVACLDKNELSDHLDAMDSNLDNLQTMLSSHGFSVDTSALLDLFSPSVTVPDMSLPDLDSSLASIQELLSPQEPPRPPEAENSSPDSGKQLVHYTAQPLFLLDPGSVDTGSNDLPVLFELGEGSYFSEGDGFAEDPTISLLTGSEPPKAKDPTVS
ETV1, sequence (P50549 whole entry): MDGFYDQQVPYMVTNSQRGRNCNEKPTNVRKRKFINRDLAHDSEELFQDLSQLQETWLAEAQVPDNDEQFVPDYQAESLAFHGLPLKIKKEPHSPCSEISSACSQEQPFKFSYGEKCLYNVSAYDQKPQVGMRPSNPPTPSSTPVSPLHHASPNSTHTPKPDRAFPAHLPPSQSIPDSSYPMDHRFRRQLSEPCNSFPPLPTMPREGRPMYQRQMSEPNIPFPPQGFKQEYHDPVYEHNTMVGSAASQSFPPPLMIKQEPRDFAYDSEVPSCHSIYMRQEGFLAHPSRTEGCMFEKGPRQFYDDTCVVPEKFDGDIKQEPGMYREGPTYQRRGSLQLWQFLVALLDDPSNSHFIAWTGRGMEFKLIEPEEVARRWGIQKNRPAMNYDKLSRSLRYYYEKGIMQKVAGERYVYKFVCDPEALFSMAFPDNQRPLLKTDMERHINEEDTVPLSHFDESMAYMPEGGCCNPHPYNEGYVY
ELF4, sequence (Q99607 whole entry): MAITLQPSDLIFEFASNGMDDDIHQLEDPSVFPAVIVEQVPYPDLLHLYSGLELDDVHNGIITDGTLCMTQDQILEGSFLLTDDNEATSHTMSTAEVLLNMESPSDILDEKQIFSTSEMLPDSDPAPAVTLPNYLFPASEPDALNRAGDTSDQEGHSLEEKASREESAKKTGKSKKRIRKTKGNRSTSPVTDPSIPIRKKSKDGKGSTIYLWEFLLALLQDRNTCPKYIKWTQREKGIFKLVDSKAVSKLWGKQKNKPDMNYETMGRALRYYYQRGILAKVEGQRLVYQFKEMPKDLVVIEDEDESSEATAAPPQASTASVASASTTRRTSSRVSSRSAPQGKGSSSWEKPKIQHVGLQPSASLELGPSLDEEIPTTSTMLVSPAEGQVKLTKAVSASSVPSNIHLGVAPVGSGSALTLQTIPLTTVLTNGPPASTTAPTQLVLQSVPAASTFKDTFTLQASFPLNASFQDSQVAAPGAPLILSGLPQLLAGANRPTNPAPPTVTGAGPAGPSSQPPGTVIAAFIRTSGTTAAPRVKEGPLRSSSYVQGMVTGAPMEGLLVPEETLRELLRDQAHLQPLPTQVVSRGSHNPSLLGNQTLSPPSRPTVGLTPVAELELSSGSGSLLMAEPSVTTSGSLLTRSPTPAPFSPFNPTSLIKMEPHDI
ETV5, sequence (P41161 whole entry): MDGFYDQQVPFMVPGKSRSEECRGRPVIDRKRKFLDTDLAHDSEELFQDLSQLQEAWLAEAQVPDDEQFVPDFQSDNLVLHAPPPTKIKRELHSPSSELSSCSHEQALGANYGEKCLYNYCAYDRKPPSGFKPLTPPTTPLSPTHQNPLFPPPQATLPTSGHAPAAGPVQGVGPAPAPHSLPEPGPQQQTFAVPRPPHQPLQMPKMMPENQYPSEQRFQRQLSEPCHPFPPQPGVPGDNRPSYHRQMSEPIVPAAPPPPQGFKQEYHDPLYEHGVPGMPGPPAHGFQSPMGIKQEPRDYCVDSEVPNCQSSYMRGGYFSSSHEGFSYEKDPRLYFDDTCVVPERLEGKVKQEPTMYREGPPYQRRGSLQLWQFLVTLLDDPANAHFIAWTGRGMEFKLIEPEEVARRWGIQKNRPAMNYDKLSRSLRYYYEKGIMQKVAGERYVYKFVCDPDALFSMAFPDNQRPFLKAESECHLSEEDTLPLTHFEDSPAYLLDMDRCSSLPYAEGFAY
CRX, sequence (O43186 whole entry): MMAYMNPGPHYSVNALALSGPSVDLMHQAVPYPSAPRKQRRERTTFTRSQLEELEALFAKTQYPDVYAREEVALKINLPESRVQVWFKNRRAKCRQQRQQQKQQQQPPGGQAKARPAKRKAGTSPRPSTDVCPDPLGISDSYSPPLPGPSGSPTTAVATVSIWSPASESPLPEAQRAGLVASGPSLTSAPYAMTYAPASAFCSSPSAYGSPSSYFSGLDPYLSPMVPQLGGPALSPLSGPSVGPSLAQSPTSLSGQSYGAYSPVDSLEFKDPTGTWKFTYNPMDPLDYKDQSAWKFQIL

As for CTTCAG, the binding signal with FEV is 1.26 fold enrichment (6-mer frequency, TF over GST control); with ETV5 it was 1.21 fold enrichment (6-mer frequency, TF over GST control); with HSF1 it was 1.23 fold enrichment (6-mer frequency, TF over GST control); with SPIC it was 1.26 fold enrichment (6-mer frequency, TF over GST control); with ELF4, 1.34 fold enrichment (6-mer frequency, TF over GST control); with ELK4, 1.41 fold enrichment (6-mer frequency, TF over GST control). The binding signal with ETV2 was 1.23 fold enrichment (6-mer frequency, TF over GST control); in the experiment with ELF3 it was 1.39 fold enrichment (6-mer frequency, TF over GST control); with CRX, 1.16 fold enrichment (6-mer frequency, TF over GST control); with ETV1, 1.33 fold enrichment (6-mer frequency, TF over GST control); in the experiment with ERF it was 1.27 fold enrichment (6-mer frequency, TF over GST control); in the experiment with ETV3L it was 1.26 fold enrichment (6-mer frequency, TF over GST control). The binding signal with ETS2 was 1.33 fold enrichment (6-mer frequency, TF over GST control); in the experiment with SPDEF, 1.34 fold enrichment (6-mer frequency, TF over GST control); with ETV7, 1.29 fold enrichment (6-mer frequency, TF over GST control); with ELF5 it was 1.35 fold enrichment (6-mer frequency, TF over GST control); with ETV3, 1.17 fold enrichment (6-mer frequency, TF over GST control); with ETV6, 1.37 fold enrichment (6-mer frequency, TF over GST control).
